Screening results from PubChem BioAssay.
Rows were chosen to be rich in hits. Some 19% of all compounds tested hit in one or more screens of this group.
IL1B secr inh = qHTS for Inhibitors of Inflammasome Signaling: IL-1-beta AlphaLISA Primary Screen; THP-1 LPS/ATP IL-1B secretion, AlphaLISA, 16 h; hits give low values; activity change, % at 57.5 µM; 4.7% of 360,000 active; AID 743279, 2014; in the data active = activity change below about -50%; inconclusive = mostly about -30% to -49%
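Secreted IL-1B measured by AlphaLISA bead assay after 16 h compound exposure of THP-1 cells; compounds (final up to 57.5 uM) added 1 h before LPS (250 ng/mL) and ATP (1.25 mM) stimulation; lower signal means less secretion.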
DT40 TDP1 CPT = qHTS for Inhibitors of human tyrosyl-DNA phosphodiesterase 1 (TDP1): qHTS in cells in presence of CPT; 12% of 420,000 active; Potency, µM (top dose mostly 46.2 µM), inactives show top-dose activity change, negative = growth inhibition, hits mostly inhibitors; chicken DT40 Tdp1-/-;hTDP1 cells + 20 nM CPT, ATP luminescence, 48 h; note: potency is the fitted concentration of half-maximal effect; nearly all actives have a fitted effect of over 55% in size
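Chicken DT40 Tdp1-/- cells stably complemented with human TDP1 were seeded at 400 cells/well in medium containing 20 nM camptothecin, exposed to pin-transferred compounds, and grown at 37 °C for at least 48 hr. Viability was read as ATP luminescence.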
TDP1 cell noCPT = qHTS for Inhibitors of human tyrosyl-DNA phosphodiesterase 1 (TDP1): qHTS in cells in absence of CPT; DT40 Tdp1-/- hTDP1 cells, no CPT, ATP luminescence, 48 h; Potency, µM (doses to about 46.2 µM), without a hit: at the highest dose activity change, negative = growth inhibition, usual class: inhibitors; 15% of 420,000 active; AID 686978, 2013; note: potency is the fitted concentration of half-maximal effect; nearly all actives have a fitted effect of over 55% in size
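Stably hTDP1-transfected Tdp1-null chicken DT40 cells were treated with library compounds minus camptothecin and grown for at least 48 hr at 37 °C, after which cellular ATP was quantified by luminescence.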
HT1080NT lethal = qHTS for induction of synthetic lethality in tumor cells producing 2HG: qHTS for the HT-1080-NT fibrosarcoma cell line; 1.6% of 360,000 active; Potency, µM (top dose mostly 46.1 µM), for the others: at the top dose activity, negative = less viability, hits mostly cytotoxic; AID 686970, 2013; HT-1080-NT fibrosarcoma viability, CellTiter-Glo ATP luminescence, 48 h;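 note: NT is the 2HG producing partner of a matched IDH1 knockdown line; potency is the fitted concentration of half-maximal effect; 0% = DMSO-treated cells and -100% = media-only wells without cells; nearly all actives have a fitted effect of over 55% in size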
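HT-1080-NT; 750 cells/well; 5% FBS RPMI; 48 h compound, 37 degrees C; CellTiter-Glo luminescence; curve fitting and curve-class assignment.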
HT1080 IDH1KD tx = qHTS for induction of synthetic lethality in tumor cells producing 2HG: qHTS for the HT-1080-IDH1KD cell line. HT-1080 IDH1 knockdown viability, ATP luminescence, 48 h. Potency, µM (titrated, usually from 46.1 µM), without a hit: at the highest dose activity, negative = toxicity, most hits filed as cytotoxic. 2% of 360,000 active;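 note: potency is the fitted concentration of half-maximal effect; 0% = DMSO wells and -100% = cell-free medium wells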
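% activity derives from luminescence (CellTiter-Glo), normalised to DMSO and no-cell wells. HT-1080-IDH1KD cells, 750/well, had 48 h compound exposure at 37 °C.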
An asterisk follows results filed as active; i = inactive; ? = inconclusive; nt = no result given; [ ] = dose if it differs, or a comment. Unless noted, calls come from the whole dose curve; as a rule, active = well fitted curve in the direction sought with a large enough effect; inconclusive = small, poorly fitted or top-dose-only effect, or another doubt; inactive = no such curve, though single readings can be large; an effect the other way counts as inactive or inconclusive. Unless noted, % is set by controls: 0 for no effect and ±100 for the full control effect.

SMILES	IL1B secr inh	DT40 TDP1 CPT	TDP1 cell noCPT	HT1080NT lethal	HT1080 IDH1KD tx
O=C(NCc1ccco1)c1ccc2nc([C@@H]3O[C@H](CO)[C@H](O)[C@H](O)[C@H]3O)[nH]c2c1	21	9%	1%	18%	7%
CC(C)(C)c1nnc(NC(=O)CCS(=O)(=O)Cc2ccccc2)s1	-2	9.2µM*	12µM*	-27%	?
CCN(C1CCCCC1)S(=O)(=O)c1ccc(S(=O)(=O)NCc2ccncc2)cc1	?	7.3µM*	9.2µM*	?	?
COc1c(C)cc(C(=O)C2CCCN(S(=O)(=O)N(C)C)C2)cc1C (configuration not stated)	3	?	13µM*	-16%	-2%
CC(C)c1ccc(NC(=O)CSc2nc(=O)n(CCCN3CCOCC3)c3c2CCC3)cc1	-63*	-2%	-14%	-10%	-11%
CCC(=O)N1CCc2cc(CNS(=O)(=O)c3ccc(NC(=O)CC(C)C)cc3)ccc21	nt	21µM*	18µM*	nt	nt
CCOC(=O)N1CCN(Cc2nc3cc(NC(=O)CC(C)C)ccc3n2C(C)C)CC1	nt	0.82µM*	0.73µM*	nt	nt
CC(=O)c1cc(-c2ccccc2)n(CC(=O)Nc2ccc(C)c(C)c2)c1C	-9	?	12µM*	?	-30%
C#CCN(C[C@@H]1[C@@H](OC(=O)NCc2ccco2)[C@@H](OC(=O)NCc2ccco2)Cn2c(=O)n(CCCCCC)c(=O)n21)S(=O)(=O)c1ccc(C)cc1	-77*	15µM*	9.2µM*	-3%	-6%
CCOC(=O)c1ccc(S(=O)(=O)N2CCN(c3ccccn3)CC2)cc1	10	-4%	?	-11%	-6%
COc1ccc(OC)c(NC(=O)COC(=O)c2n[nH]c3ccccc23)c1	-3	21µM*	16µM*	3%[9.24 µM]	0%
COc1ccc(C=CC(=O)c2ccc(OCc3ccccc3)c(OC)c2)cc1OC	-6	26µM*	18µM*	-14%	?
COc1cc(N2CCC(O)CC2)ccc1Nc1nnc(Cl)c(Nc2ccccc2S(C)(=O)=O)n1	36	21µM*	16µM*	?	-16%
CCN(CC)c1sc(S(=O)(=O)c2ccccc2)nc1S(=O)(=O)c1ccc(C)cc1	nt	?	15µM*	nt	nt
Cc1ccc(N=Nc2[nH]c3ccccc3c2O)cc1	4	-1%	-3%	5%	4%
O=C(O)c1ccccc1/C=N/NC(=S)NCc1ccccc1	18	-13%	-10%	?	14%
COc1ccc2c(c1)Cc1sc(NC(C)=O)nc1-2	-21	-13%	4%	-4%	3%
Cc1cc(C(=O)Nc2ccc(Cl)cc2)c2c(C)nn(-c3ccccc3)c2n1	nt	9.2µM*	?	nt	nt
Cc1cccc(C(=O)Nc2ccc(C(=O)/C=C/c3cccnc3)cc2)c1	-78*	5.2µM*	4.6µM*	?	18µM*
Cn1c(=O)c2c(nc(N3CCCCC3)n2C)n(C)c1=O	17	-2%	7%	1%	1%
COc1cc2cc(CN(CCCN3CCOCC3)Cc3nnnn3Cc3ccccc3)c(=O)[nH]c2cc1OC	-1	-2%	-5%	-1%	-13%
CC(c1ccco1)N(C(=O)C12CC3CC(CC(C3)C1)C2)c1ccccn1 (configuration not stated)	2	21µM*	?	26%	17%
O=C(O)CSCc1cnn(-c2ccccc2)c1-n1cccc1	8	-3%	0%	-1%	-3%
CCN(C(=O)CN1C(=O)NC2(CCCc3ccccc32)C1=O)c1ccc(F)cc1 (configuration not stated)	4	?	16µM*	-4%	8%
CC(C)C(C)NC(=O)COc1ccc([N+](=O)[O-])cc1Cl (configuration not stated)	-8	8.2µM*	?	1%	-10%
SMILES	IL1B secr inh	DT40 TDP1 CPT	TDP1 cell noCPT	HT1080NT lethal	HT1080 IDH1KD tx
COc1cc(N(C(=O)Cc2cccs2)C(C(=O)NC2CCCCC2)c2ccc(C)cc2)ccc1-n1cnnn1 (configuration not stated)	1	21µM*	13µM*	-8%	-18%
Cc1ccc(C)c(NC(=O)Cn2c(=O)n(Cc3ccc4c(c3)OCO4)c(=O)c3ccc(C(=O)NC4CCCCC4)cc32)c1	nt	2.6µM*	?	nt	nt
CCC(C)OC(=O)C1=C(C)NC(=O)CC1c1ccccc1OC (configuration not stated)	-19	8.2µM*	10µM*	-5%	-2%
O=C(COC(=O)c1ccc2c(c1)C(=O)N(Cc1ccncc1)C2=O)Nc1cccc2ccccc12	12	-12%	?	-2%	-5%
Cc1nn(-c2ccccc2)c2nc(C3CC3)cc(C(=O)Nc3ccccc3F)c12	nt	7.3µM*	5.8µM*	nt	nt
COC(=O)c1ccc(OC)c(CN2C(=O)N(c3ccc(C(C)=O)cc3)S(=O)(=O)c3ccccc32)c1	nt	15µM*	16µM*	nt	nt
Cc1cn(CC(=O)N2CCN(c3ccccn3)CC2)c(=O)[nH]c1=O	18	13%	31%	-1%	5%
CC(=O)c1c(C)[nH]c(C(=O)OCc2nc3ccsc3c(=O)[nH]2)c1C	18	?	-25%	8%	1%
O=C(Cc1cccs1)Nc1nc2c(s1)CCCC2	-11	?	?	?	1.1µM*
Cc1ccc(CN(C)C(=O)c2cccc(S(=O)(=O)N3CCc4ccccc4C3)c2)o1	-27	-23%	-19%	-1%	0%
COc1ccc(NC(=O)N2CCCC3(CCN(C(=O)c4cccn4C)CC3)C2)cc1	nt	?	-2%	nt	nt
CC(=O)Nc1ccc(S(=O)(=O)Nc2nc3ccccc3nc2Nc2ccc3ccccc3c2)cc1	11	?	?	-8%	-5%
CCOC(=O)c1sc(NC(=O)C2C3C=CC(C3)C2C(=O)O)nc1C (configuration not stated)	7	-17%	-3%	5%	-15%
Cc1ccc(C(=O)N2CCN=C2SCc2ccc([N+](=O)[O-])cc2)cc1C	-85*	?	?	-11%	-2%
CC1CCCCN1CCCNC(=O)c1ccc2nc(N3CCCCC3)sc2c1 (configuration not stated)	0	?	?	4%	-10%
Cc1ccc(C(=O)Nc2ccc(C(=O)N/N=C/c3ccccn3)cc2)cc1	0	-30%	?	?	?
